Assay results taken from PubChem BioAssay (EPA / NIEHS).
Results filed as inconclusive are left out. Active and inactive are the calls of the source. How the source made its calls: active means hit-call score of the fitted dose curve at least 0.9, where 1 is the maximum; inconclusive means response in the unintended direction; inactive means score below 0.9.

molecular target: Cellular tumor antigen p53 (Homo sapiens) (UniProt P04637); test: TOX21_p53_BLA_p5_ratio: Tox21 HCT-116 p53 Agonism Beta-lactamase Assay, Ratio, Phase 5 (AID 2283599)
Sequence (P04637 whole entry, looked up): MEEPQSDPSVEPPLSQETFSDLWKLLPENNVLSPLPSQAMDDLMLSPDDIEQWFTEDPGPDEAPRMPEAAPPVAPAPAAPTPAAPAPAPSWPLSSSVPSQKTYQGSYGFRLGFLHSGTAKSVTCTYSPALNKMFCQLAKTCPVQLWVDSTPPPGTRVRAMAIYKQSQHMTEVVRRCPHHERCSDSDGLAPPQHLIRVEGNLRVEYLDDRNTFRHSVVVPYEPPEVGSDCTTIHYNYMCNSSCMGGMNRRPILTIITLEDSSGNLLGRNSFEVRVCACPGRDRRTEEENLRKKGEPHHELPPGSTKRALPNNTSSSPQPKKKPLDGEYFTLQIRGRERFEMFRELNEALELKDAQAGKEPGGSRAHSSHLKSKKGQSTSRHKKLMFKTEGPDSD
Procedure, shortened: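 Beta-lactamase reporter ratio (blue 460 nm over green 530 nm, 405 nm excitation) after 2 h CCF4-AM loading, in HCT-116 cells exposed 16 h at 37 C to compounds pinned at 217-fold dilution. Increases relative to DMSO baseline scored.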

Q: With `CN1C(=O)NC(=O)C(C)(C2=CCCCC2)C1=O` (stereo unspecified) as the compound, how does the outcome read?
A: inactive

Q: For `NC(=O)CS(=O)C(c1ccccc1)c1ccccc1` (stereo unspecified), which outcome is on record?
A: inactive

Q: For `CC(C)CCON=O`, which outcome is on record?
A: inactive

Q: For `C[C@@H]1CN(C2CCC(C#N)(c3ccc(F)cc3)CC2)CC[C@]1(C(=O)O)c1ccccc1` (stereo partly specified), which outcome is on record?
A: inactive

Q: Which outcome does the source give for `CC[C@H](OC(C)=O)C(C[C@H](C)NC)(c1ccccc1)c1ccccc1` here?
A: inactive

Q: Which outcome does the source give for `OCCSCSCCO` here?
A: inactive

Q: For `C(CCOCC1CO1)COCC1CO1` (stereo unspecified), which outcome is on record?
A: inactive

Q: For `O=C(N/N=C/c1ccc([N+](=O)[O-])o1)c1cc([N+](=O)[O-])cc([N+](=O)[O-])c1O`, which outcome is on record?
A: inactive

Q: For `O=[N+]([O-])C(Br)Br`, which outcome is on record?
A: inactive

Q: With `O=C(N[C@@H]1N=C(c2ccccc2F)c2cccc3c2N(CC3)C1=O)c1cc2ccccc2[nH]1` as the compound, how does the outcome read?
A: inactive

Q: Which outcome does the source give for `O=C(NC(=O)c1ccccc1Cl)Nc1ccc(OC(F)(F)F)cc1` here?
A: inactive

Q: Which outcome does the source give for `C[C@@H]1CC[C@H]2[C@@H](C)C(=O)O[C@@H]3O[C@@]4(C)CC[C@@H]1[C@]32OO4` here?
A: inactive

Q: For `CC(C)(C)NCC(O)c1ccccc1Cl` (stereo unspecified), which outcome is on record?
A: inactive

Q: Which outcome does the source give for `Clc1ccc(CSC(Cn2ccnc2)c2ccc(Cl)cc2Cl)cc1` (stereo unspecified) here?
A: inactive

Q: Which outcome does the source give for `N#CC(C#N)=Cc1cc(O)c(O)c(O)c1` here?
A: inactive

Q: Which AC50 does the source give for `CCCCCCCCCCCCCC[P+](CCCCCC)(CCCCCC)CCCCCC` (tested in a mixture with another compound) here?
A: 46.8 µM (active)

test system: not listed separately; test: TOX21_p53_BLA_p5_viability: Viability Assessment in the Tox21 HCT-116 p53 Agonism Beta-lactamase Assay, Phase 5 (AID 2283600)
Procedure, shortened: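 Workflow: seed 4000 cells per well, wait 5 h, add compounds (DMSO, 217-fold dilution), incubate 16 h, load CCF4-AM 2 h, add CellTiter-Glo, read luminescence after 30 min.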

Q: For `[O]=[Cd]`, which outcome is on record?
A: inactive

Q: For `ClC(Br)Br`, which outcome is on record?
A: inactive

Q: For `O=NN1CCN(N=O)CC1`, which outcome is on record?
A: inactive

Q: For `F/C(COc1ccc2c(c1)[nH]c1ccccc12)=C1/CN2CCC1CC2`, which outcome is on record?
A: inactive

Q: For `CCOP(=S)(OCC)Oc1cnc2ccccc2n1`, which outcome is on record?
A: inactive

Q: For `O=C(Nc1ccccc1)N(Cc1ccc(Cl)cc1)C1CCCC1`, which outcome is on record?
A: inactive

Q: Which outcome does the source give for `O=C(O)C(Cl)Br` (stereo unspecified) here?
A: inactive

Q: With `[H+].[H+].[Hg+2].[O-]B([O-])[O-].[c-]1ccccc1` as the compound, how does the AC50 read?
A: 4.94 µM (active)

Q: Which outcome does the source give for `O=C(O)CC(Cl)C(=O)O` (stereo unspecified) here?
A: inactive

Q: With `NC1(c2ccccc2)CCCCC1` as the compound, how does the outcome read?
A: inactive

Q: Which outcome does the source give for `C[C@@H](CO)NC(=O)[C@@H]1C=C2c3cccc4[nH]cc(c34)C[C@H]2N(C)C1` here?
A: inactive

Q: For `NCC(O)c1cccc(O)c1` (stereo unspecified), which outcome is on record?
A: inactive

Q: Which outcome does the source give for `CC[N+](C)(CC)CCOC(=O)C(O)(c1ccccc1)c1ccccc1` here?
A: inactive

Q: With `CN1C(=O)NC(=O)C(C)(C2=CCCCC2)C1=O` (stereo unspecified) as the compound, how does the outcome read?
A: inactive

Q: Which outcome does the source give for `NC(=O)CS(=O)C(c1ccccc1)c1ccccc1` (stereo unspecified) here?
A: inactive

Q: Which outcome does the source give for `CC(C)CCON=O` here?
A: inactive

Q: For `CC[C@H](OC(C)=O)C(C[C@H](C)NC)(c1ccccc1)c1ccccc1`, which outcome is on record?
A: inactive

Q: For `O=NN1CCNCC1`, which outcome is on record?
A: inactive

Q: For `OCCSCSCCO`, which outcome is on record?
A: inactive

Q: For `C(CCOCC1CO1)COCC1CO1` (stereo unspecified), which outcome is on record?
A: inactive

Q: For `O=C(N/N=C/c1ccc([N+](=O)[O-])o1)c1cc([N+](=O)[O-])cc([N+](=O)[O-])c1O`, which outcome is on record?
A: inactive

Q: For `O=[N+]([O-])C(Br)Br`, which outcome is on record?
A: inactive

Q: For `O=C/C=C/c1ccco1`, which outcome is on record?
A: inactive

Q: With `COc1ccc2c(c1OC)CN1CCc3cc4c(cc3C1C2)OCO4` (stereo unspecified) as the compound, how does the outcome read?
A: inactive

Q: For `O=C(N[C@@H]1N=C(c2ccccc2F)c2cccc3c2N(CC3)C1=O)c1cc2ccccc2[nH]1`, which outcome is on record?
A: inactive

Q: For `O=C(NC(=O)c1ccccc1Cl)Nc1ccc(OC(F)(F)F)cc1`, which outcome is on record?
A: inactive

Q: With `C[C@@H]1CC[C@H]2[C@@H](C)C(=O)O[C@@H]3O[C@@]4(C)CC[C@@H]1[C@]32OO4` as the compound, how does the outcome read?
A: inactive

Q: For `CC(C)(C)NCC(O)c1ccccc1Cl` (stereo unspecified), which outcome is on record?
A: inactive

Q: With `COC(=O)[C@]12CCC(C)(C)C[C@H]1[C@H]1C(=O)C=C3[C@@]4(C)C=C(C#N)C(=O)C(C)(C)[C@@H]4CC[C@@]3(C)[C@]1(C)CC2` as the compound, how does the AC50 read?
A: 2.57 µM (active)

Q: For `C[C@]12CCC(=O)C[C@@H]1CC[C@@H]1[C@@H]2CC[C@@]2(C)[C@H]1CC[C@]2(C)O`, which outcome is on record?
A: inactive

Q: With `Clc1ccc(CSC(Cn2ccnc2)c2ccc(Cl)cc2Cl)cc1` (stereo unspecified) as the compound, how does the outcome read?
A: inactive

Q: Which outcome does the source give for `N#CC(C#N)=Cc1cc(O)c(O)c(O)c1` here?
A: inactive

Q: Which AC50 does the source give for `CCCCCCCCCCCCCC[P+](CCCCCC)(CCCCCC)CCCCCC` (tested in a mixture with another compound) here?
A: 15.2 µM (active)

molecular target: Cellular tumor antigen p53 (Homo sapiens) (UniProt P04637); test: TOX21_p53_BLA_p4_ratio: Tox21 HCT-116 p53 Agonism Beta-lactamase Assay, Ratio, Phase 4 (AID 2283601)
Procedure, shortened: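 Signal is the blue/green (460nm/530nm) ratio of cleaved versus uncleaved CCF4-AM substrate, read after 2 h substrate loading. Cells were HCT116 carrying the p53-responsive beta-lactamase reporter, dosed 16 h at 37C, 5% CO2; CellTiter-Glo measured in parallel.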

Q: With `ClC(Cl)(Cl)Cl` as the compound, how does the outcome read?
A: inactive

Q: With `[O]=[Cd]` as the compound, how does the outcome read?
A: inactive

Q: With `ClC(Br)Br` as the compound, how does the outcome read?
A: inactive

Q: Which outcome does the source give for `O=NN1CCN(N=O)CC1` here?
A: inactive

Q: Which outcome does the source give for `CCCCN=C=O` here?
A: inactive

Q: For `F/C(COc1ccc2c(c1)[nH]c1ccccc12)=C1/CN2CCC1CC2`, which outcome is on record?
A: inactive

Q: Which outcome does the source give for `CCOP(=S)(OCC)Oc1cnc2ccccc2n1` here?
A: inactive

Q: Which outcome does the source give for `O=C(Nc1ccccc1)N(Cc1ccc(Cl)cc1)C1CCCC1` here?
A: inactive

Q: Which outcome does the source give for `CCCCCCCCCCCCCCCCCCn1cc[n+](C)c1` here?
A: inactive

Q: For `O=C(O)C(Cl)Br` (stereo unspecified), which outcome is on record?
A: inactive

Q: Which AC50 does the source give for `[H+].[H+].[Hg+2].[O-]B([O-])[O-].[c-]1ccccc1` here?
A: 18.3 µM (active)

Q: For `O=C(O)CC(Cl)C(=O)O` (stereo unspecified), which outcome is on record?
A: inactive

Q: With `NC1(c2ccccc2)CCCCC1` as the compound, how does the outcome read?
A: inactive

Q: With `C[C@@H](CO)NC(=O)[C@@H]1C=C2c3cccc4[nH]cc(c34)C[C@H]2N(C)C1` as the compound, how does the outcome read?
A: inactive

Q: Which outcome does the source give for `CC[N+](C)(CC)CCOC(=O)C(O)(c1ccccc1)c1ccccc1` here?
A: inactive

Q: With `COc1cc(N)c(Cl)cc1C(=O)NC1CN2CCC1CC2` (stereo unspecified) as the compound, how does the outcome read?
A: inactive

Q: With `CN1C(=O)NC(=O)C(C)(C2=CCCCC2)C1=O` (stereo unspecified) as the compound, how does the outcome read?
A: inactive

Q: With `CC(C)CCON=O` as the compound, how does the outcome read?
A: inactive

Q: With `CC[C@H](OC(C)=O)C(C[C@H](C)NC)(c1ccccc1)c1ccccc1` as the compound, how does the outcome read?
A: inactive

Q: With `O=NN1CCNCC1` as the compound, how does the outcome read?
A: inactive

Q: Which outcome does the source give for `OCCSCSCCO` here?
A: inactive

Q: Which outcome does the source give for `O=C(N/N=C/c1ccc([N+](=O)[O-])o1)c1cc([N+](=O)[O-])cc([N+](=O)[O-])c1O` here?
A: inactive

Q: Which outcome does the source give for `O=[N+]([O-])C(Br)Br` here?
A: inactive

Q: Which outcome does the source give for `O=C/C=C/c1ccco1` here?
A: inactive

Q: For `O=C(N[C@@H]1N=C(c2ccccc2F)c2cccc3c2N(CC3)C1=O)c1cc2ccccc2[nH]1`, which AC50 is on record?
A: 26.6 µM (active)

Q: With `O=C(NC(=O)c1ccccc1Cl)Nc1ccc(OC(F)(F)F)cc1` as the compound, how does the outcome read?
A: inactive

Q: Which outcome does the source give for `CC(C)(C)NCC(O)c1ccccc1Cl` (stereo unspecified) here?
A: inactive

Q: For `COC(=O)[C@]12CCC(C)(C)C[C@H]1[C@H]1C(=O)C=C3[C@@]4(C)C=C(C#N)C(=O)C(C)(C)[C@@H]4CC[C@@]3(C)[C@]1(C)CC2`, which AC50 is on record?
A: 7.4 µM (active)

Q: Which outcome does the source give for `C[C@]12CCC(=O)C[C@@H]1CC[C@@H]1[C@@H]2CC[C@@]2(C)[C@H]1CC[C@]2(C)O` here?
A: inactive

Q: For `Clc1ccc(CSC(Cn2ccnc2)c2ccc(Cl)cc2Cl)cc1` (stereo unspecified), which AC50 is on record?
A: 15.4 µM (active)

Q: For `N#CC(C#N)=Cc1cc(O)c(O)c(O)c1`, which outcome is on record?
A: inactive

Q: With `CCCCCCCCCCCCCC[P+](CCCCCC)(CCCCCC)CCCCCC` (tested in a mixture with another compound) as the compound, how does the outcome read?
A: inactive
